Most compounds without a hit are left out; they make up all but 3.7% or so of the library.
Nrf2 block = Nrf2 qHTS screen for inhibitors; AID 504444, 2011; A549 ARE-Fluc reporter, luciferase luminescence, 18-24 h; actives 2.1% (n = 360,000); Potency, µM (highest dose often 46 µM), without a hit: top-dose activity change, negative = inhibition, most hits filed as inhibitors; also: potency is read from the fitted curve at half-maximal effect; % is scaled to controls: 0 for no effect and ±100 for the full control effect; nearly all actives have a fitted effect of over 60% in size
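Two sequential reads on A549 ARE_Fluc cells exposed to compound for 18-24 h: a CellTiter-Fluor fluorescence read for viability, then a luciferase luminescence read for Nrf2/ARE activity.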
A549 tox = Nrf2 qHTS screen for inhibitors: counterscreen for cytotoxicity; AID 504648, 2011; Potency, µM (doses to about 46 µM), for the others: at the top dose activity change, negative = cytotoxicity, most hits filed as inhibitors; actives 0.16% (n = 390,000); A549 ARE-Fluc cells, CellTiter-Fluor viability, 18-24 h; also: potency is read from the fitted curve at half-maximal effect; % is scaled to controls: 0 for no effect and ±100 for the full control effect
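Cytotoxicity counterscreen: CellTiter-Fluor fluorescence was measured in A549 ARE_Fluc cells after 18-24 h of compound exposure in a concentration series. The subsequent BugLite luminescent read reports ARE-luciferase activity.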
Nrf2 ARE act = qHTS of Nrf2 Activators; AREc32 ARE-luciferase reporter (MCF7-derived line), luminescence, 24 h; Potency, µM (titrated, usually from 46.1 µM), inactives show top-dose activation, usual class: activators; actives 0.31% (n = 410,000); AID 624171, 2012; also: potency is read from the fitted curve at half-maximal effect; % of control where 0% means no effect; nearly all actives have a fitted effect of over 65% in size
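ARE-driven firefly luciferase activity in AREc32 cells measured after a 24 hr compound exposure at 37 deg C, using Steady-Glo reagent and a 30 min room-temperature hold.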
IL-2 act = qHTS of IL-2 Activators; activation, % (series mostly up to about 46 µM); actives 0.065% (n = 360,000); AID 652025, 2013; IL-2 activation reporter assay, cell-based qHTS; stimulated with anti-CD3/CD4/CD28 beads; in transgenic mouse T cells; in the data active = activation above about 50%; inconclusive = mostly about 30% to 49%; also: 0% is about no effect
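Readout is EGFP and DsRed signal by fluorescent plate cytometry after 18 h at 37 degrees C. Transgenic mouse T cells (750/well) received compound for 60 min before bead stimulation (anti-CD3, anti-CD4, anti-CD28); memory T cells served as non-tolerant control.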
miR-21 reporter = qHTS Assay for Modulators of miRNAs and/orActivators of miR-21 | AID 2288, 2010 | HeLa miR-21 FLuc reporter, luciferase, 48 h | Potency, µM (doses to about 38.3 µM), for the others: at the highest dose activity change, positive = activation, usual class: activators | 340,000 tested, under 10 active;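 also: % of control where 0% means no effect; miR-21 action dims this reporter so a rising signal means less miR-21 action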
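Using DMEM plus 10% FBS, HeLa miR-21-FLuc cells are incubated with test compounds (final up to about 40uM) for 48 hours; firefly luciferase signal is then imaged following reagent-mediated lysis.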
ClpP mod = qHTS Assay for Activators of ClpP. ATP-dependent Clp protease proteolytic subunit (Bacillus subtilis (strain 168)), P80244. purified B. subtilis ClpP, FRET peptide cleavage, 20 min. Potency, µM (series often up to 57.5 µM), without a hit: at the highest dose activity change, negative = active. actives 1.9% (n = 340,000); active = well fitted falling curve with a large enough effect; inconclusive = small, poorly fitted or top-dose-only effect; inactive = no such curve, though single readings can be large or run the other way; also: potency is read from the fitted curve at half-maximal effect; the source files actives as falling curves though it sought activators and does not explain the sign; nearly all actives have a fitted effect of over 65% in size
Target sequence (P80244 whole entry, looked up): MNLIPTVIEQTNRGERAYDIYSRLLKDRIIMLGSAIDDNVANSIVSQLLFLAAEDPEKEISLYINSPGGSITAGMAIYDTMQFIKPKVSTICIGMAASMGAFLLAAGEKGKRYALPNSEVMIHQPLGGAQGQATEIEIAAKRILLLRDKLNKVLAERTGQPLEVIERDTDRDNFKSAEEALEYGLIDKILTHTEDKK
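Buffer: 100 mM Tris/HCl pH8, 100 mM KCl, 0.05% low protease BSA, 2.5% glycerol, 0.01% Tween-20. ClpP 10 microg/mL final; 20 min RT; delta FRET normalized to ADEP and DMSO controls.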
* marks the source's active call; other numbers are inactive results; ? = inconclusive; · = no result given. Unless noted, calls follow the shape of the dose curve; as a rule, active = well fitted curve in the direction sought with a large enough effect; inconclusive = small, poorly fitted or top-dose-only effect, or another doubt; inactive = no such curve, though single readings can be large; an effect the other way counts as inactive or inconclusive.

SMILES	Nrf2 block	A549 tox	Nrf2 ARE act	IL-2 act	miR-21 reporter	ClpP mod
CN1C(=O)c2ccccc2Sc2ccc(NC(=O)c3ccc(C(F)(F)F)cc3)cc21	·	-11.6%	0.5%	·	?	6.4%
COc1cc([C@@H]2c3cc4c(c(O)c3C[C@H]3COC(=O)[C@@H]32)OCO4)cc(OC)c1OC	?	-3.9%	·	·	·	0.1%
[Hg+][c]1ccccc1	·	·	·	·	·	-3.1%
Cc1ccc(C)c(S(=O)(=O)c2nnn3c2nc(N2CCN(C)CC2)c2sccc23)c1	-6.8%	2.4%	7.1%	·	?	-4.9%
CC(=O)N1CCN(c2ccc(OC[C@H]3CO[C@](Cn4ccnc4)(c4ccc(Cl)cc4Cl)O3)cc2)CC1	18.4µM*	-1.2%	11.0%	0.4	?	-1.6%
Cc1ccc(-n2ncc(C(=O)N3CCN(c4ccc(Cl)cc4)CC3)c2C2CCN(C(=O)OC(C)(C)C)CC2)c(C)c1	14.6µM*	-28.3%	0.4%	·	8.7%	-1.1%
N#Cc1cn(C2OC(CO)C(O)C2O)c2ncnc(N)c12 (stereo not given)	?	?	-1.4%	-0.7	·	-14.1%
O=C1C=CC2C3C(=O)N(c4ccccc4)C(=O)C3C1N2Cc1ccccc1 (stereo not given)	13.1%	0.0%	?	-6.7	·	-2.6%
CCN(CC)c1ccc(N=Cc2c(O)n(Cc3ccco3)c(=O)[nH]c2=O)cc1	-16.8%	0.6%	3.1%	83.9*	2.7%	·
Clc1cccc(Cl)c1Cn1nnc(N2CCCC2)n1	29.5%	2.8%	3.9%	-1.0	-52.9%	·
COc1cccc(CN2CCC(n3nccc3NC(=O)CCOc3ccccc3)CC2)c1O	?	-13.7%	0.0%	0.0	·	-2.2%
C[n+]1c2ccccc2nc2ccc(NCCO)cc21	?	16.4µM*	0.2%	-0.4	24.5%	·
Cc1cc(OCC(=O)Nc2cc(C)nn2-c2ccccn2)c2c3c(c(=O)oc2c1)CCC3	·	·	·	·	7.0%	·
CC(C)(O)/C=C/C(=O)C(C)(O)C1C(O)CC2(C)C3CC=C4C(C=C(O)C(=O)C4(C)C)C3(C)C(=O)CC12C (stereo not given)	1.46µM*	2.31µM*	-2.3%	-3.6	·	-0.7%
O=C(Nc1ccc(Cl)c(C(F)(F)F)c1)c1ccc2c(c1)CCN2S(=O)(=O)c1ccccc1	?	-18.8%	-0.7%	·	?	-5.9%
COc1ccc(NC(=O)CCCn2c(=O)oc3ccccc32)cc1Cl	?	-0.1%	0.6%	1.2	-69.7%	-0.2%
O=C(Oc1ccc2ccc(OC(=O)N3CCCCCC3)cc2c1)N1CCCCCC1	?	-6.0%	2.2%	-1.9	-13.2%	3.4%
CCOc1ccc(C2c3c(-c4ccccc4O)n[nH]c3C(=O)N2Cc2ccncc2)cc1 (stereo not given)	-8.1%	-1.7%	0.5%	·	?	-0.8%
C=CCn1c(O)c(C(C)=NCCCN(C)C)c(=O)[nH]c1=O	1.6%	3.8%	0.2%	1.1	8.5%	14.1µM*
CCCOC(=O)COc1cc(C)cc2oc(=O)c3c(c12)CCC3	8.7%	-3.2%	0.0%	-1.7	2.4%	25.1µM*
C[C@]12CC[C@H]3C(CCC4(O)CC(O)CC[C@]34C=O)C1=CC[C@H]2c1ccc(=O)oc1 (stereo not given in full)	?	-25.0%	-3.4%	1.2	?	0.8%
CCN(CC)c1ccc(/C=N/c2sc3c(c2C#N)C2CCN3CC2)c(O)c1	11.2%	-7.7%	2.3%	52.9*	-12.0%	4.5%
O=C(Nc1ccc(Cl)c(C(F)(F)F)c1)NC1CC2CCCC(C1)N2Cc1ccccc1 (stereo not given)	-23.9%	-15.4%	-2.2%	-2.4	?	·
CCC(=O)N1N=C(c2c(O)n(C)c(=O)n(C)c2=O)CC1c1ccccc1 (stereo not given)	?	-11.2%	0.0%	0.2	4.5%	-6.0%
CCOC(=O)c1c(NS(=O)(=O)c2ccccc2)n(CCCOC)c2nc3ccccc3nc12	-20.7%	?	?	-1.2	11.2%	28.2µM*
SMILES	Nrf2 block	A549 tox	Nrf2 ARE act	IL-2 act	miR-21 reporter	ClpP mod
Cc1ccc(-n2nc(C)cc2NC(=O)COc2cc(C)cc3oc(=O)c4c(c23)CCC4)cc1	?	?	3.3%	-1.2	22.5%	25.1µM*
COC(=O)C1=C(c2ccc(-c3ccccc3)c(F)c2)C[C@@H]2CC[C@H]1N2C(=O)N1CCc2cc(OC)c(OC)cc2C1	16.4µM*	-14.4%	3.1%	-0.3	·	-13.5%
O=C(Nc1ccc2c(c1)OCO2)c1cccn(Cc2ccccc2)c1=O	·	-11.7%	1.3%	·	-22.0%	2.4%
COC(=O)C1=C(c2ccc(-c3ccccc3)c(F)c2)C[C@@H]2CC[C@H]1N2C(=O)N1CCCC1	20.6µM*	-1.3%	0.6%	-0.8	·	0.0%
CC(C)(C)c1ccc(CSc2cnn(C(C)(C)C)c(=O)c2Cl)cc1	0.146µM*	-9.6%	0.0%	-4.7	9.4%	-2.1%
COc1cc([C@@H]2c3cc4c(cc3[C@@H](O)C3COC(=O)C32)OCO4)cc(OC)c1O (stereo not given in full)	?	-10.2%	·	·	·	-1.4%
COCCCNC(=O)c1c(NC(=O)c2ccco2)n(Cc2ccccc2)c2nc3ccccc3nc12	1.8%	3.1%	15.8µM*	-0.5	-0.3%	15.8µM*
ClCCN(CCCl)c1ccc(C=Nc2ccncc2)cc1	·	·	·	·	·	-6.1%
CNC(=O)O/N=C/C(C)(C)S(C)=O (stereo not given)	·	·	·	·	·	0.8%
COc1cc([N+](=O)[O-])c2ncccc2c1[N+](=O)[O-]	·	·	-1.1%	-0.2	·	-1.2%
COC(=O)C1CN(C#N)N(c2ccc(Cl)cc2)C12c1ccccc1-c1ccccc12 (stereo not given)	18.4µM*	?	-3.3%	-2.7	?	-1.5%
Cc1ccc(NC(=O)c2cc(S(=O)(=O)N3CCOCC3)c(Cl)cc2Cl)cc1	?	1.3%	4.0%	·	?	-3.8%
Cc1cccc(Cc2cnc(NC(=O)c3ccc4c(c3)CC(c3ccccc3)OC4=O)s2)c1 (stereo not given)	?	-0.8%	-0.4%	·	-1.9%	-2.9%
Nc1nonc1-n1nnc(C(=O)N/N=C/c2ccc3c(c2)OCO3)c1CSc1ccccc1	?	-7.8%	0.3%	-0.9	1.6%	0.0%
CNc1ccc2nc3ccccc3[n+](C)c2c1	6.51µM*	7.31µM*	-0.2%	-5.9	29.5%	0.2%
Nc1c(C(=O)NCc2ccco2)c2nc3ccccc3nc2n1CCN1CCCCC1	?	-18.8%	16.9%	-2.4	21.8%	-20.1%
COC(=O)C1=C(c2ccc(-c3ccccc3)c(F)c2)C[C@@H]2CC[C@H]1N2C(=O)N1CCC(C)CC1	16.4µM*	-7.2%	0.5%	-0.4	·	-13.5%
COc1cc([N+](=O)[O-])c2nc(C)ccc2c1[N+](=O)[O-]	-7.1%	-8.4%	17.8µM*	-0.4	·	2.0%
